The values below come from PubChem BioAssay (NCATS).

Records with an inconclusive call do not appear. Activity calls are given as the source filed them. The call rests on the fitted dose curve; in most records, active means well fitted cell-killing curve with a large enough effect; inconclusive means small, poorly fitted or top-dose-only effect, or effect the other way; inactive means no such curve, though single readings can be large or run the other way.
Potency means the concentration at half of the fitted maximal effect.

The test can be described thus: Quantitative High-Throughput drug screen in 47 multiple myeloma cell lines against the NCATS MIPE library collection: KMS28BM_JCRB cell viability assay (AID 1919874). Further: nearly all actives have a fitted effect of over 35% in size. The settings on record: CellTiter-Glo ATP, 48 h; series mostly up to 45.8 µM; viability, % of control: at the top concentration. The procedure, abridged: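 qHTS format: cells plated (500/well), pin-dosed with MIPE 4.0 compounds, kept 48 h at 37 °C. Readout was CellTiter-Glo luminescence, median RLU.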
Background: ATP-based viability assays read luminescence as a measure of living cells.
For the compound `CON=C(C(=O)N[C@@H]1C(=O)N2C(C(=O)O)=C(CSC(=O)c3ccco3)CS[C@H]12)c1csc(N)n1`, the “viability, % of control” value is 97.7% (inactive).

`CC[C@@]1([C@@H]2O[C@@H]([C@H]3O[C@@](O)(CO)[C@H](C)C[C@H]3C)C[C@H]2C)CC[C@H]([C@]2(C)CC[C@]3(C[C@H](O)[C@@H](C)[C@@H]([C@@H](C)[C@@H](OC)[C@H](C)C(=O)O)O3)O2)O1`: the Potency was 575 nM (active).

Consider `CC(=O)O[C@]1(C(C)=O)CC[C@H]2[C@@H]3C=C(C)C4=CC(=O)CC[C@]4(C)[C@@H]3CC[C@@]21C`, for which the “viability, % of control” value is 125% (inactive).

In the case of `C=CC1=C(C(=O)O)N2C(=O)[C@@H](NC(=O)C(=NO)c3csc(N)n3)[C@H]2SC1`, the “viability, % of control” value was 117% (inactive).
